The results in this text go back to PubChem BioAssay (NCI).

The panel holds about 83,000 compounds, 20% with a hit somewhere; the sample as a whole holds those more often.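 Interpretation: 100, growth as untreated; towards 0, rising growth inhibition; 0, no net growth; 0 to -100, cell death. Compounds scoring below 10 were considered active.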 Values without a mark were called inactive. The source made the active and inactive calls.

Test systems include EKVX NSCLC; SN12C renal; UO-31 renal; TK-10 renal; ACHN renal; CAKI-1 renal; A498 renal; CCRF-CEM leukemia; MOLT-4 leukemia; SR leukemia.
Experiment in all cases: NCI-60 one-dose screen, 48 h (100 = growth as untreated, 0 = no growth, -100 = all killed)
What all share (conditions): 10 µM unless noted

`Cc1c(C(N)=O)sc2ncn(Cc3ccccc3)c(=O)c12`: the growth with EKVX NSCLC was 122%; with SN12C renal, 97.8%; in the assay on UO-31 renal, 61.7%; in the assay on TK-10 renal, 87.8%; with ACHN renal, 99.6%; in the assay with CAKI-1 renal, -1.53% (active). Besides, the growth was 121% in the assay on A498 renal, 138% with CCRF-CEM leukemia, 114% in the assay on MOLT-4 leukemia and 92.8% in the assay on SR leukemia.
With `Fc1ccc(-c2nc(Nc3ccc(-c4nc5ccccc5[nH]4)cc3)nc(N3CCOCC3)n2)cc1`, the growth is -91.3% (active) with EKVX NSCLC; -79.5% (active) with SN12C renal; -87.6% (active) in the assay on UO-31 renal; -94.4% (active) with TK-10 renal; -90.6% (active) with ACHN renal; -93.6% (active) with CAKI-1 renal. For the same molecule, the growth is -81.5% (active) in the assay with A498 renal, -91.5% (active) in the assay with CCRF-CEM leukemia, -91.6% (active) in the assay on MOLT-4 leukemia and -83.3% (active) in the assay with SR leukemia.
For the molecule `O=C(CCc1nnc2sc(-c3ccc(Cl)cc3Cl)nn12)c1nc2ccccc2[nH]1`, the growth in the assay on EKVX NSCLC was -29.7% (active); in the assay with SN12C renal, -36.7% (active); in the assay with UO-31 renal it was -72.6% (active); in the assay on TK-10 renal, -83.2% (active); with ACHN renal, -89.7% (active); in the assay with CAKI-1 renal, -54.2% (active). Besides, the growth in the assay on A498 renal is -74.9% (active); in the assay on MOLT-4 leukemia, 1.48% (active).
For the molecule `Oc1ccccc1C=Nc1ccccc1N=Cc1ccccc1O.[Cu+2]`, the growth is 67.1% in the assay on EKVX NSCLC; 60.3% with SN12C renal; 24% with UO-31 renal; 84.1% with TK-10 renal; 57.3% in the assay with ACHN renal; 68.6% in the assay on CAKI-1 renal. The growth in the assay with A498 renal was 92.8%; with CCRF-CEM leukemia, 27.9%; in the assay with MOLT-4 leukemia it was 3.28% (active); in the assay with SR leukemia, 66.3%.
On to `NNC(=O)C1CC2c3ccccc3C1c1ccccc12` (stereo not drawn), for which the growth with EKVX NSCLC was 115%; in the assay on SN12C renal, 97.8%; in the assay on UO-31 renal it was 93.8%; in the assay on TK-10 renal, 97.5%; in the assay with ACHN renal, 117%; in the assay with CAKI-1 renal, 103%. Moreover, the growth with A498 renal is 129%; with CCRF-CEM leukemia, 82.8%; in the assay with MOLT-4 leukemia it was 105%; in the assay on SR leukemia it was 89%.
Turning to `CNc1ccc(CSc2ccc(Cl)cc2)cc1`, the growth in the assay with EKVX NSCLC is 104%; in the assay with SN12C renal it was 92.2%; with UO-31 renal, 58.3%; in the assay on TK-10 renal, 126%; with ACHN renal, 106%; in the assay on CAKI-1 renal it was -3.51% (active). For the same molecule, the growth is 87% with A498 renal, 33.3% with CCRF-CEM leukemia, 61.5% in the assay on MOLT-4 leukemia and 55.8% with SR leukemia.
With `Nc1nc2ncc(CCNc3ccc(C(=O)NC(CCC(=O)O)C(=O)O)cc3)nc2c(=O)[nH]1` (stereo not drawn), the growth is 119% in the assay on EKVX NSCLC; 108% in the assay on SN12C renal; 70.7% with UO-31 renal; 107% in the assay with TK-10 renal; 103% in the assay on ACHN renal; 114% with CAKI-1 renal. In addition, the growth in the assay with A498 renal is 95.8%; with CCRF-CEM leukemia it was 77.1%; in the assay on MOLT-4 leukemia, 145%; in the assay with SR leukemia, 133%.
With `COc1cc(C2C=C(c3ccc(C)cc3)Nc3nc(SC)[nH]c(=O)c32)ccc1Oc1ccnc2cc(Cl)ccc12` (stereo not drawn), the growth in the assay with EKVX NSCLC was 77%; with SN12C renal it was 67%; in the assay on UO-31 renal, 57.8%; in the assay with TK-10 renal, 78.2%; in the assay on ACHN renal, 55.6%; with CAKI-1 renal, 67.8%. Also, the growth was 71.7% in the assay on A498 renal, 67.5% with CCRF-CEM leukemia, 63.9% with MOLT-4 leukemia and 75.8% with SR leukemia.
